Data reported in PubChem BioAssay AID623888 (Vanderbilt Specialized Chemistry Center, 2012).

Biological target: Metabotropic glutamate receptor 3 (Rattus norvegicus) (UniProt P31422)
Assay: PubChem AID 623888
Conditions: HEK/GIRK rat mGlu3, thallium flux fluorescence, Schild, at 10 µM; % glutamate max: glutamate max response with compound, stronger effect = lower value; glutamate EC50 fold shift: stronger effect = higher value

Sequence of Metabotropic glutamate receptor 3 (Rattus norvegicus) (P31422 whole entry, looked up): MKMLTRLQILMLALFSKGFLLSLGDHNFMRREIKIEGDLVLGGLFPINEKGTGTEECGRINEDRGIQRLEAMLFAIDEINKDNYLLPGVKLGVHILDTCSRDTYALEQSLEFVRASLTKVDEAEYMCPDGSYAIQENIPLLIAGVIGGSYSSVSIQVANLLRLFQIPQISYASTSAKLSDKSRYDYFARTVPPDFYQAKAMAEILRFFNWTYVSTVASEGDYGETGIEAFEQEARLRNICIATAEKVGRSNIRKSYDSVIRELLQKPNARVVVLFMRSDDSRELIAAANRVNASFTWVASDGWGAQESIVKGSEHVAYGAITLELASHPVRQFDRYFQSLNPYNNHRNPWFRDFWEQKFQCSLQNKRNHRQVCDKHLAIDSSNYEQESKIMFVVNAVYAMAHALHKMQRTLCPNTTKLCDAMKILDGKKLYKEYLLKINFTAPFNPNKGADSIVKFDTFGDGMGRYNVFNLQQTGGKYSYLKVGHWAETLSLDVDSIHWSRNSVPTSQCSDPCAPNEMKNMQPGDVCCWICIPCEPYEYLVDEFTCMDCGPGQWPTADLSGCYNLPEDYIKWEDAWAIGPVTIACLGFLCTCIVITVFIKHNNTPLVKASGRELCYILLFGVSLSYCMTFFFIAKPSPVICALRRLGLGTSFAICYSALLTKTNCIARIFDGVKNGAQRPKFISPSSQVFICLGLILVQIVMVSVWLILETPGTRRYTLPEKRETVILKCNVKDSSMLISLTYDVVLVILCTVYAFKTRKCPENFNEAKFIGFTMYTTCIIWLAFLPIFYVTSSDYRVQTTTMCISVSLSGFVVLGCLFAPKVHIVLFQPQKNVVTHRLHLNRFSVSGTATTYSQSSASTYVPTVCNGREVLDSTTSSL

COc1ccc(C#Cc2ccc(C(=O)N3CCC[C@@H](CO)C3)cc2)cc1
% glutamate max: 24.5% | glutamate EC50 fold shift: 8.96
